Assay results reported in PubChem BioAssay AID504882 (Broad Institute, 2011).
In all, about 1,200 compounds went through this assay and about 290 (24%) were called active. Another 9% or so got no clear call; they are omitted. The rule behind the calls is not given here. Not all results are given here. Results with a measured potency or affinity are listed apart.

Assay: cytotoxicity in EBV lymphoblastoid cells, dose response, cytotoxicity control, cell-based, plate reader, cherry-picks, set 2 (AID 504882)
Settings: EBV lymphoblastoid cells (LCL) viability; series mostly up to 19.5 µM

Structure (SMILES)	outcome
CCOc1ccc(S(=O)(=O)N2CCC(C(=O)NCCc3ccc(S(N)(=O)=O)cc3)CC2)cc1	inactive
NC(=O)c1ccccc1N/C=C/C(=O)c1cccs1	inactive
O=C(N/C(=C/c1ccc(Br)cc1)C(=O)N1CCOCC1)c1ccc(Br)o1	inactive
O=C(Nc1ncc(Br)s1)C(Cc1ccccc1)n1cccc1 (stereo not given)	inactive
CN(C)CCC(c1ccccc1)c1ccccn1 (stereo not given)	inactive
CCC(C)n1ncn(-c2ccc(N3CCN(c4ccc(OCC5COC(Cn6cncn6)(c6ccc(Cl)cc6Cl)O5)cc4)CC3)cc2)c1=O (stereo not given)	inactive
CC(=C/c1ccccc1)/C=N/n1c(-c2ccncc2)n[nH]c1=S	inactive
Cn1cccc1/C=N/n1c(-c2ccc(Cl)cc2Cl)n[nH]c1=S	inactive
CCn1c(=O)c2c(cnn2C)c2ccccc21	inactive
OC(CCCN1CCCCC1)(c1ccccc1)c1ccccc1	inactive
COc1ccc(N2C(=O)C(Cl)=C(NCc3ccccc3)C2=O)cc1	inactive
COC(=O)[C@@]1(C)[C@H]2C(=O)N(Cc3ccccc3)C(=O)[C@H]2[C@H]2CN=C(SCc3ccc(Cl)cc3)N21	inactive
CC(C)Nc1nnc(SCC(=O)c2c(N)n(Cc3ccccc3)c(=O)n(C)c2=O)s1	inactive
CCN(C(=O)c1cc(OC)c(OC)c(OC)c1)C1CCCCC1	inactive
COC(=O)C1=NNC(C(=O)OC)C1c1ccccc1 (stereo not given)	inactive
Cn1c(=O)c2c(ncn2CC(=O)Nc2cc(S(=O)(=O)N3CCCCC3)ccc2O)n(C)c1=O	inactive
COCCN1Cc2cccc(C(=O)N3CCN(c4cc(C)ccc4C)CC3)c2C1=O	inactive
O=C(Nc1cc(C(F)(F)F)cc(C(F)(F)F)c1)Nc1cnn(-c2ccc([N+](=O)[O-])cc2)c1C(F)(F)F	inactive
CCOCCCn1cnc2c3cc(F)ccc3n(C)c2c1=O	inactive
CCOC(=O)CCSc1nc(N2CCOCC2)c2c(c1C#N)CC(C)(C)OC2	inactive
COc1ccc(-c2cn3nc4c(nc3n2)CCCC4)cc1	inactive
COc1cccc(C(=O)OCn2nnc3ccccc3c2=O)c1OC	inactive
Nc1nc(N)nc(-c2cc(Cl)ccc2Cl)n1	inactive
O=C(COc1ccc2ccccc2c1)NCCNC(=O)COc1ccc2ccccc2c1	inactive
O=c1c2cnn(-c3ccccc3)c2nc(-c2cccs2)n1-c1ccc(Br)cc1	inactive
CC1CC(C)CN(S(=O)(=O)c2ccc(NC(=O)CCN3C(=O)C4CC=CCC4C3=O)cc2)C1 (stereo not given)	inactive
COc1ccc(S(=O)(=O)NCC(c2cccnc2)N2CCN(c3ccc(F)cc3)CC2)cc1C (stereo not given)	inactive

Structure (SMILES)	outcome
Cc1nc2ncccn2c1-c1csc(Nc2ccccc2)n1	inactive
CC(=O)c1sc(NC(=O)C2COc3ccccc3O2)nc1C (stereo not given)	inactive
O=C(COC(=O)c1cc2ccccc2cc1O)NCc1ccccc1	inactive
CCNc1nc(CN2CCOCC2)nc2sc3c(c12)CCC3	inactive
O=c1c(O)c(-c2ccc(O)c(O)c2)oc2cc(O)cc(O)c12	inactive
O=C(O)[C@@H]1[C@H]2C[C@H]3c4[nH]c5ccccc5c4CCN3C[C@@H]2CC[C@@H]1O	inactive
CC1=NN(C(N)=S)C(=O)C1N=Nc1cccc(C(=O)O)c1 (stereo not given)	inactive
Cc1ccc(C(=O)Nc2ccc3c(c2)OCCO3)c(Cl)c1	inactive
Cc1ccc(C)c(S(=O)(=O)N2CCN(C(=O)c3ccc(C)s3)CC2)c1	inactive
N#Cc1c(Nc2ccccc2)sc(C(=O)c2ccc(F)cc2)c1N	inactive
CNC(=S)Nc1ccc2nc(C)c(C)nc2c1	inactive
Oc1[nH]c2ccccc2c1N=Nc1c(F)c(F)c(Cl)c(F)c1F	inactive
O=C(Nc1cccc(C(=O)O)c1)Nc1ccccc1Cl	inactive
CCn1nnc2cc(C(=O)NCCc3ccccc3F)ccc21	inactive
Cc1ccc(C(=O)Nc2nnc(SCC(=O)N3CCCc4ccccc43)s2)cc1	inactive
CCc1ccc(/C=N/NC(=O)c2ccccn2)cc1	inactive
CCC(Oc1ccccc1)C(=O)NC1CCSC1=O (stereo not given)	inactive
O=C(O)/C=C/c1ccc2ccccc2n1	inactive
CN(C)CCN(Cc1ccc(Cl)cc1)c1ccccn1	inactive
Cc1ccc(C(=O)Nc2cccc(C(=O)O)c2)cc1S(=O)(=O)N1CCCCC1	inactive
CCCCN(c1ccccc1)c1ncnc(N)c1[N+](=O)[O-]	inactive
O=C(N/N=C/c1cccc(O)c1)c1ccc2c(c1)OCCO2	inactive
O=C(NN1C(=O)C2C3C=CC(C4CC34)C2C1=O)c1cccc(Cl)c1 (stereo not given)	inactive
CC(C)(C)n1nc(-c2ccc(F)cc2)c2c(N)ncnc21	inactive
COc1cc(OC)cc(-c2cc3nc(C)c(CCC(=O)O)c(C)n3n2)c1	inactive
CN(C)CC(C)(C)CNS(=O)(=O)c1ccc(OC(F)(F)F)cc1	inactive
COc1cccc(C2=CC(=O)C[C@H](c3ccc4c(c3)OCO4)C2)c1	inactive

Structure (SMILES)	outcome
CCCCCCNC(=O)O[C@]12C[C@@H](C(=O)OC)[C@@H](C(=O)OC)C[C@@]1(O)CN(S(=O)(=O)c1ccc(C)cc1)C2	inactive
COC(=O)CN(c1ccccc1F)S(=O)(=O)c1ccc(C)cc1	inactive
CN(CCNC(=O)C1CCN(S(=O)(=O)N2CCOCC2)CC1)CCc1ccccc1	inactive
O=c1c2cnn(-c3ccccc3)c2nc(-c2cccs2)n1-c1ccc(Cl)cc1	inactive
NNC(=O)c1cccc(COc2ccc3c(c2)CCC3)c1	inactive
S=c1[nH]nc(C2CCCCC2)n1/N=C/c1ccncc1	inactive
N#CC1=C(N)C(C#N)(C#N)C(c2cccnc2)C2CC(c3ccccc3)CC=C12 (stereo not given)	inactive
COc1cc(CC(=O)N(c2ccccc2)c2nc(C)cs2)cc(OC)c1OC	inactive
O=C(CN1C(=O)c2ccccc2S1(=O)=O)Nc1ncc(Cl)cc1Cl	inactive
Cc1ccc(-n2c(=O)c3c(c4cc(C)ccc4n3C)n(CC(=O)NCC3CCCO3)c2=O)cc1 (stereo not given)	inactive
COc1ccc(C)cc1S(=O)(=O)N(CC(=O)Nc1cc([N+](=O)[O-])ccc1C)c1ccc(C)c(C)c1	inactive
O=C(c1sc2cc([N+](=O)[O-])ccc2c1Cl)N1CCOCC1	inactive
Cc1cc(N=Cc2c(O)ccc3cc(Br)ccc23)no1	inactive
Cc1cc(=O)[nH]c(N/N=C/c2ccc(C)o2)n1	inactive
CC(=O)Nc1cccc(-c2cnc(N)c(C(=O)c3cccnc3)n2)c1	inactive
O=C(O)c1cc(=O)c2c(OCC(O)COc3cccc4oc(C(=O)O)cc(=O)c34)cccc2o1	inactive
Cn1cc(SCC(=O)NCC2CCCO2)c2ccccc21 (stereo not given)	inactive
Cc1ccc(-n2c(C)c([N+](=O)[O-])c3ccc(O)c(CN(C)C)c32)cc1	inactive
NC1=NC(=O)NC1(c1ccccc1)c1ccccc1	inactive
Cn1nc(-c2ccc(N3CCOCC3)c(NS(=O)(=O)c3ccccc3)c2)c2ccccc2c1=O	inactive
COc1ccccc1N1CCN(C(=O)CCC(=O)N2CCN(c3ccc(F)cc3)CC2)CC1	inactive
COc1ccc(/C=C/C(=O)OCC(=O)NCc2ccco2)cc1OC	inactive
COc1ccc2cc(-c3cc(C(=O)OCC(=O)NC4CCS(=O)(=O)C4)c4ccccc4n3)ccc2c1 (stereo not given)	inactive
CCOc1ccc(C(=O)NC(=S)N(Cc2ccccc2)Cc2ccccc2)cc1	inactive
O=C(CCCOc1ccccc1)N1CCN(c2ccccc2)CC1	inactive
CCn1c(CCNC(=O)c2ccc(OC)cc2)nnc1SCc1ccc(Cl)cc1Cl	inactive
CC1S/C(=C(\C#N)C(=O)NCc2ccco2)N(Cc2ccco2)C1=O (stereo not given)	inactive

Structure (SMILES)	outcome
Cc1onc(-c2c(Cl)cccc2Cl)c1C(=O)N[C@@H]1C(=O)N2[C@@H]1SC(C)(C)[C@@H]2C(=O)O	inactive
Cc1cc(C)nc(SCC(=O)OCN2C(=O)c3ccccc3C2=O)n1	inactive
Nc1ccccc1SC1CC(=O)N(c2ccccc2Cl)C1=O (stereo not given)	inactive
Cc1ccccc1C(=O)N1CCN(c2ccc(NC(=O)c3ccco3)cc2Cl)CC1	inactive
CCOc1ccccc1NC(=O)Cn1c(=O)sc2ccccc21	inactive
COc1ccc(C(Nc2ccccn2)c2oc(CO)cc(=O)c2O)cc1 (stereo not given)	inactive
CC(=O)c1ccc(NC(=O)c2noc3c2CCC3)cc1	inactive
O=c1nc(N/N=C/C=C/c2ccccc2)cn[nH]1	inactive
Cc1ccc(S(=O)(=O)NC(CC(C)C)C(=O)NCC(c2ccco2)N2CCCCC2)cc1 (stereo not given)	inactive
COc1ccc(S(=O)(=O)NC(CC(=O)NCc2ccco2)C(C)C)cc1 (stereo not given)	inactive
Cc1nnc(SCC(=O)N2CCC(c3noc4ccc(F)cc34)CC2)s1	inactive
CCC(=O)NC(=S)Nc1ccccc1C(F)(F)F	inactive
COc1ccc(NC(=O)C[C@H]2C(=O)N(CCc3ccccc3)C[C@@H]2c2ccc(OC)cc2)cc1	inactive
CC(C)c1cc(NC(=O)c2ccccc2)cc(C(C)C)c1O	inactive
O=C1OCC2=C1C(c1ccc3c(c1)OCO3)c1cc3c(cc1O2)OCO3 (stereo not given)	inactive
CCCCCC(=O)NC(=S)Nc1ccc(Br)cc1C	inactive
Cc1cc(C(=O)CN2C(=O)c3ccccc3C2=O)c(C)n1Cc1cccs1	inactive
COc1ccc(C(=O)N(CN2CCCC2=O)c2cc(C)on2)cc1OC	inactive
Cn1c(=O)[nH]c(=O)c2c1nc(CN1CCOCC1)n2CCCc1ccccc1	inactive
Cc1c(NC(=O)c2cc(-c3cccs3)nc3ccccc23)c(=O)n(-c2ccccc2)n1C	inactive
CN(C1CCCCC1)S(=O)(=O)c1ccc(C(=O)N2CCN(c3nc4ccccc4s3)CC2)cc1	inactive
O=C(CN1C(=O)CCOc2ccccc21)Nc1ccc(Cl)c(S(=O)(=O)N2CCOCC2)c1	inactive
Cc1cccc(CNc2ncnc3ccc(-c4ccoc4)cc23)c1	inactive
COc1cc(-c2nc(C(=O)NCC3CCCO3)cc3c2[nH]c2ccccc23)cc(OC)c1OC (stereo not given)	inactive
